This is an account of results in PubChem BioAssay (NCATS).

Inconclusive results are not listed. Values without a mark were called inactive. The source made the active and inactive calls. Calls come from the whole dose curve; as a rule, active = well fitted curve in the direction sought with a large enough effect; inconclusive = small, poorly fitted or top-dose-only effect, or another doubt; inactive = no such curve, though single readings can be large; an effect the other way counts as inactive or inconclusive.

Assay [1] can be described thus: BET inhibitor-based combinations targeting novel dependencies in MECOM-rearranged (r) AML: SET-2 cell line (AID 2202231).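 For viability: plate controls were DMSO treated cells for no effect and wells without cells for full effect.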 Note: nearly all actives have a fitted effect of over 35% in size. Note: potency is the fitted concentration of half-maximal effect. The following applies: SET-2 AML cells viability, CellTiter-Glo luminescence, 48 h; viability: active compounds read low, concentration not given here. Put shortly:
(§1)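 Each compound was tested at eleven concentrations on cells seeded at 500/well. After two days' incubation, ATP-based luminescence reported viability; responses relative to DMSO and blank wells yielded AUC and cell-line-centred Z-AUC.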

A short description of assay [2]: BET inhibitor-based combinations targeting novel dependencies in MECOM-rearranged (r) AML: OCI-AML3 cell line (AID 2202232). Note: nearly all actives have a fitted effect of over 35% in size. Note: potency is the fitted concentration of half-maximal effect. The following applies: Potency: OCI-AML3 viability. Put shortly: as §1
A short description of assay [3]: BET inhibitor-based combinations targeting novel dependencies in MECOM-rearranged (r) AML: UCSD-AML1 cell line (AID 2202235). Note: nearly all actives have a fitted effect of over 40% in size. Note: potency is the fitted concentration of half-maximal effect. Summed up: (§2)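 First, 500 cells per well were seeded; next, drugs were pinned as 11-point doses; then plates sat 48 hr in the incubator; finally CellTiter-Glo was added and luminescence read, with AUC and Z-AUC computed.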
Assay [4] can be described thus: BET inhibitor-based combinations targeting novel dependencies in MECOM-rearranged (r) AML: AML-194 cell line (AID 2202237; note: nearly all actives have a fitted effect of over 40% in size; note: potency is the fitted concentration of half-maximal effect). Put shortly:
as §1

Assay [5] is described as follows: BET inhibitor-based combinations targeting novel dependencies in MECOM-rearranged (r) AML: MV-4-11 cell line (AID 2202233). Note: nearly all actives have a fitted effect of over 45% in size. Note: potency is the fitted concentration of half-maximal effect. Summed up:
as §2

Assay [6] in a line: BET inhibitor-based combinations targeting novel dependencies in MECOM-rearranged (r) AML: HNT-34 cell line (AID 2202234). Note: nearly all actives have a fitted effect of over 35% in size. Note: potency is the fitted concentration of half-maximal effect. Put shortly:
as §2

Assay [7] is described as follows: BET inhibitor-based combinations targeting novel dependencies in MECOM-rearranged (r) AML: AML-191 cell line (AID 2202236; note: nearly all actives have a fitted effect of over 35% in size; note: potency is the fitted concentration of half-maximal effect). Summed up:
as §1

Assay [8] concerns the target Aldehyde dehydrogenase, mitochondrial (Homo sapiens) (UniProt P05091). Nature of the assay: qHTS for Inhibitors of the Aldehyde Dehydrogenase Family (ALDH2) Primary screen (AID 2061308).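 Note: plate controls were vehicle for no effect and reference inhibitor for full effect; nearly all actives have a fitted effect of over 55% in size.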
Assay [9] addresses Retinaldehyde dehydrogenase 3 (Homo sapiens) (UniProt P47895). As to the kind of experiment: qHTS for Inhibitors of the Aldehyde Dehydrogenase Family (ALDH1A3) Primary screen (AID 2061315).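 Note: plate controls were DMSO vehicle for no effect and reference inhibitor for full effect.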

For `CC1(C)CC[C@]2(NC(=O)C(C)(F)F)CC[C@]3(C)[C@H](C(=O)C=C4[C@@]5(C)C=C(C#N)C(=O)C(C)(C)[C@@H]5CC[C@]43C)[C@@H]2C1`, the Potency in assay [1] is 1660 nM (active); in assay [2], 1480 nM (active); in assay [3] it was 1320 nM (active); in [4] it was 1860 nM (active).

Regarding `CCOP(=O)(OCC)C(C)NC(=O)N(CCCl)N=O` (centres undefined), the viability in assay [1] is 106%. Moreover, the Potency entry in [5], in assay [6], in [3], in assay [7] and in [4] was “inactive” each time.

`COC1C(O)C(C)OC(OC2C(CO)O[C@@H](O[C@@H]3CC4CCC5C(CC[C@]6(C)[C@@H](C7=CC(=O)OC7)CC[C@]56O)[C@@]4(C)[C@H](O)C3)C(O)C2O)C1O` (some centres undefined): the Potency result in assay [8] and in assay [9] was “inactive” in each case.

With `O=C(O)CNC(=O)C1C(=O)N(C2CCCCC2)C(=O)N(C2CCCCC2)C1=O`, the viability in [1] is 114%. The Potency entry in [2], in assay [5], in assay [6], in [7] and in assay [4] was “inactive” throughout.

For `C=C1[C@@H](C)[C@H]2[C@H](Cc3ccccc3)NC(=O)[C@]23OC(=O)/C=C/C(=O)CCC[C@@H](C)C/C=C/[C@H]3[C@@H]1O`, the Potency result in assay [9] was “inactive”.

In the case of `COc1cc2cc(c1Cl)N(C)C(=O)C[C@H](OC(=O)C(C)C)[C@]1(C)O[C@@H]1[C@H](C)[C@@H]1C[C@@](O)(NC(=O)O1)[C@H](OC)/C=C/C=C(\C)C2`, the Potency in assay [1] was 2.1 nM (active). In addition, the Potency result in [2], in assay [5], in [6] and in [4] was “inactive” in each case.

On to `C[C@@H]1O[C@@H](O[C@@H]2C=C3CC[C@@H]4[C@H](CC[C@]5(C)[C@@H](c6ccc(=O)oc6)CC[C@]45O)[C@@]3(C)CC2)[C@H](O)[C@H](O)[C@H]1O`, for which the Potency in assay [5] is 29.5 nM (active); in assay [7] it was 18.6 nM (active); in [4], 14.8 nM (active).

With `C[C@@]12OC(=O)[C@]1([C@@H](O)[C@@H]1C=CCCC1)NC(=O)[C@@H]2CCCl`, the values for the Potency in assay [2], in [6] and in assay [3] were 20.9 nM (active), 37.2 nM (active) and 33.2 nM (active), respectively.

In the case of `C/C1=C/C[C@@H](/C(C)=C/c2csc(C)n2)OC(=O)C[C@H](O)C(C)(C)C(=O)[C@H](C)[C@@H](O)[C@@H](C)CCC1`, the Potency is 93.4 nM (active) in [1], 118 nM (active) in [3], 83.3 nM (active) in assay [7] and 93.4 nM (active) in [4].

Consider `Cc1[nH]ncc1-c1cc2nc([C@@H]3CC4CCN3CC4)[nH]c(=O)c2s1`, for which the Potency in assay [2] was 9340 nM (active); in [5], 3320 nM (active); in [6], 9340 nM (active); in assay [7] it was 8330 nM (active).

As to `CC(C)(O)/C=C\C(=O)[C@](C)(O)[C@H]1[C@H](O)C[C@]2(C)[C@@H]3CC=C4[C@@H](C=C(O)C(=O)C4(C)C)[C@]3(C)C(=O)C[C@@]12C`, the Potency in [2] was 417 nM (active); in assay [6] it was 105 nM (active); in assay [3] it was 148 nM (active); in assay [4], 417 nM (active).

As to `Cn1c(/C=C/CO)c(CO)c2c1C(=O)C=C(N1CC1)C2=O`, in assay [4], the Potency result is “inactive”.

In the case of `C[C@H]1[C@H](O)[C@@H](C)/C=C/C=C/CC/C=C/C=C/C=C/C=C/[C@H](O[C@@H]2O[C@H](C)[C@@H](O)[C@H](N)[C@@H]2O)C[C@@H]2O[C@](O)(C[C@@H](O)[C@H](O)CC[C@@H](O)C[C@@H](O)C[C@@H](O)CC(=O)O[C@H]1C)C[C@H](O)[C@H]2C(=O)O`, the viability in assay [1] was 99%. Besides, the Potency entry in assay [5], in assay [6], in assay [3], in assay [7] and in [4] was “inactive” in each case.

With `C[C@]12COC(=O)C[C@@H]1CC[C@@H]1[C@@H]2CC[C@@]2(C)[C@H]1CC[C@]2(C)O`, the Potency result in assay [2], in assay [6], in [3] and in assay [4] was “inactive” throughout.

As to `O=C(O)C1=CCCN(CCOC(c2ccc(C(F)(F)F)cc2)c2ccc(C(F)(F)F)cc2)C1`, the Potency entry in [4] was “inactive”.

For `CC(=O)OC[C@H]1O[C@@H]([S-])[C@H](OC(C)=O)[C@@H](OC(C)=O)[C@@H]1OC(C)=O.CC[PH+](CC)CC.[Au]`, the Potency was 1180 nM (active) in assay [1] and 833 nM (active) in [6].

`C=C(C)[C@@H]1CCC(C)=C[C@H]1c1c(O)cc(CCCCC)cc1O`: the Potency in assay [2] was 20900 nM (active); in assay [5] it was 18600 nM (active).

With `COc1cc(C(=O)N2CC[C@@H](O)[C@@H](N)C2)cc2nc(-c3cc4ccccc4n3CC3CC3)n(C)c12`, the viability in assay [1] is 103%. The Potency entry in assay [3], in assay [7] and in assay [4] was “inactive” each time.

For the compound `CC(C)CC(N(C)C)C1(c2ccc(Cl)cc2)CCC1` (centres undefined), the Potency entry in assay [3] and in [7] was “inactive” in each case.

Turning to `CC(C)[C@H]1C(=O)N[C@H](CO)Cc2c[nH]c3cccc(c23)N1C`, the Potency is 1150 nM (active) in assay [5] and 51.2 nM (active) in [6].

Take `C[C@](O)(COc1ccc(C#N)cc1)C(=O)Nc1ccc(C#N)c(C(F)(F)F)c1`: the Potency entry in [2], in assay [5], in [3] and in assay [4] was “inactive” each time.

As for `CC(=O)O[C@@]12CO[C@@H]1C[C@H](O)[C@@]1(C)C(=O)[C@H](O)C3=C(C)[C@@H](O)C[C@@](O)([C@@H](OC(=O)c4ccccc4)[C@H]21)C3(C)C`, the viability in assay [1] was 103%. In addition, the Potency in assay [5] and in assay [4] was 23500 nM (active) each time.

`COC12C(COC(N)=O)C3=C(C(=O)C(C)=C(N)C3=O)N1CC1C2N1C` (centres undefined): the Potency entry in [2], in assay [6], in [7] and in assay [4] was “inactive” in each case.

On to `CN1C(=O)[C@@H](NC(=O)[C@H](CCC(F)(F)F)[C@H](CCC(F)(F)F)C(N)=O)N=C(c2ccccc2)c2ccccc21`, for which the Potency entry in assay [2], in [6] and in assay [4] was “inactive” throughout.

Take `O=C(NCCCNc1nc(Nc2ccc(N3CCOCC3)cc2)ncc1C1CC1)C1CCC1`: the Potency in [2] was 14800 nM (active); in assay [5] it was 372 nM (active); in assay [6], 13200 nM (active); in [3], 9340 nM (active).

With `CN(C)[C@@H]1C(=O)C(C(N)=O)=C(O)[C@@]2(O)C(=O)C3=C(O)c4c(O)cccc4[C@@](C)(O)[C@H]3[C@H](O)[C@@H]12`, the Potency entry in assay [2], in assay [6], in assay [3], in [7] and in assay [4] was “inactive” in each case.
